This is a sample that favours compounds with a hit; in the whole collection about 3% have one here.
PPC-1+TRAIL kill: compounds killing PPC-1 cancer cells with TRAIL present (potentiator screen, no TRAIL-free arm); cell killing (% activity), % at 4 µM or 5 µM; 0.41% of 220,000 active; PPC-1 cells + TRAIL, ATPLite viability luminescence;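 active = cell killing above 50% in the first pass at 4 µM, then a duplicate retest at 5 µM averaging 50% or more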
SENP7 inh: SENP7 protease inhibition; 1.5% of 330,000 active; AID 434973; inhibition, % at 5 µM; recombinant SENP7, Z-RLRGG-aminoluciferin luminescence, 40 min; Q9BQF6;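 active = inhibition above about 50% at the single test dose, limit read from the data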
SENP8 block-1: blocks human SENP8 cleavage of Nedd8 substrate. Q96LD8. recombinant SENP8, Nedd8 substrate fluorescence. inhibition, % at 20 µM. 0.64% of 360,000 active; in the data active = inhibition mostly above about 40%, no sharp cut-off; inactive = mostly below about 27%
SENP8 block-2: inhibitors of human SENP8 protease; AID 2540; 1.2% of 330,000 active; purified SENP8, Z-RLRGG-aminoluciferin cleavage, luminescence; inhibition, % at 10 µM; Q96LD8; in the data active = inhibition above about 50%
SENP6 inh: blocks the human protease SENP6 | Q9GZR1 | Recombinant SENP6 catalytic domain, aminoluciferin luminescence | inhibition, % at 10 µM | 1.8% of 330,000 active;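 active = inhibition above about 50% at the single tested dose, limit read from the data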
Target sequence (Q9GZR1 628-1112 limits assumed): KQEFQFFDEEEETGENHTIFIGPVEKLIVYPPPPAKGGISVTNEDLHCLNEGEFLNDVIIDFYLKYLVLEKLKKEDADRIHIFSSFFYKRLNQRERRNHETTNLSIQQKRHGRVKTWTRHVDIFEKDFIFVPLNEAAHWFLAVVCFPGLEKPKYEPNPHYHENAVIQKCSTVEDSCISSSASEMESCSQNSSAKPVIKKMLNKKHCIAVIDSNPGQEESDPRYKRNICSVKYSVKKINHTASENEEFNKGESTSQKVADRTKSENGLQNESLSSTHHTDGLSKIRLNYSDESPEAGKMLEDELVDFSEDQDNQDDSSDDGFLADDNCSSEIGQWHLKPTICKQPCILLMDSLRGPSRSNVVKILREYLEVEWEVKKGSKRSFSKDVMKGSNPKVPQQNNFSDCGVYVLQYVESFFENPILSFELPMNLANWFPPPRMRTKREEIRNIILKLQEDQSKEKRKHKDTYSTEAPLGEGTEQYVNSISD
C8 TRAIL sens: caspase-8 TRAIL sensitization | AID 624354 | 1% of 360,000 active | NB7+C8 cells + TRAIL, ATPlite viability luminescence | inhibition (viability loss, TRAIL sensitization), % at 10 µM;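 active = compounds causing at least 50% loss of cell viability in the single-dose screen, relative to plate controls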
SENP8 confirm: human SENP8 inhibition, confirmed. AID 488912. inhibition, % at 12.5 µM. Recombinant SENP8, Z-RLRGG-aminoluciferin luminescence, 60 min. shares compounds with SENP7 inh. 40% of 6,200 active;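 active = mean inhibition across replicates above about 50%, limit read from the data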
SENP6 confirm: confirmation of human SENP6 protease inhibitors. shares compounds with SENP7 inh. recombinant SENP6, Z-RLRGG-aminoluciferin luminescence. inhibition, % at 12.5 µM. 58% of 6,200 active. AID 488915
SENP7 confirm: human SENP7 inhibition, confirmed; shares compounds with SENP7 inh; recombinant SENP7, Z-RLRGG-aminoluciferin luminescence, 40 min; 69% of 6,200 active; inhibition, % at 12.5 µM
Casp3 select: inhibits human caspase-3 in SENP selectivity test | 60% of 6,200 active | shares compounds with SENP7 inh | inhibition, % at 12.5 µM | purified caspase-3, Z-DEVD-aminoluciferin luminescence, 60 min;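 active = mean inhibition above about 50%, limit read from the data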
Target sequence (P42574 28-227 limits assumed): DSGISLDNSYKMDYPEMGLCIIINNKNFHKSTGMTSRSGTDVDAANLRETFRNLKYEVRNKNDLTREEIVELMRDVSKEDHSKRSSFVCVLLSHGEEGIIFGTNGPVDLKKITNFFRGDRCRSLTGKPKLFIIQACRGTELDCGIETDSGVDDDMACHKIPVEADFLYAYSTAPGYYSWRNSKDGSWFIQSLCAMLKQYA
SENP luc ctr: interferes with luciferase luminescence in SENP counter-screen. inhibition, % at 12.5 µM. Pre-incubated SENP8/Z-RLRGG-aminoluciferin, luciferase luminescence interference. AID 488919. 39% of 6,200 active. shares compounds with SENP7 inh;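 active = mean inhibition above about 50% when retested at one dose, limit read from the data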
Large screens that a line does not name were inactive (follow-up assays come after a bar, where shown).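 The calls were made as follows, unless noted: active = mean inhibition above about 50% in the one-dose retest (limit read from the data); inactive = the rest.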

COc1ccccc1CCNC(=O)C(=O)NCC1OCCN1S(=O)(=O)c1ccc(OC)c(OC)c1 (stereo not given)	none (no result: PPC-1+TRAIL kill)
O=C(c1ccco1)n1c(=S)nc2ccccn21	none
CCOc1ccc(C(=O)COC(=O)CC)cc1	none
Cc1ccnc(NC(=O)Nc2cccc(F)c2)n1	SENP7 inh 67 | SENP8 confirm inactive | SENP6 confirm inactive | SENP7 confirm 57 | Casp3 select 61 | SENP luc ctr inactive
CC(=O)Nc1cccc(-c2nc3ccccc3[nH]2)c1	none
Cc1ccc([N+](=O)[O-])cc1N/C=C1\CCc2ccccc2C1=O	SENP6 inh 79 | SENP8 confirm inactive | SENP6 confirm inactive | SENP7 confirm inactive | Casp3 select inactive | SENP luc ctr inactive
CCCCC(=O)OCC(=O)c1ccc(OCC)cc1	SENP7 inh 51, SENP6 inh 55 | SENP8 confirm inactive | SENP6 confirm inactive | SENP7 confirm 80 | Casp3 select 64 | SENP luc ctr inactive
Cc1ccccc1-c1noc(-c2cccs2)n1	SENP7 inh 85, SENP8 block-2 78, SENP6 inh 86 | SENP8 confirm inactive | SENP6 confirm 84 | SENP7 confirm 94 | Casp3 select 61 | SENP luc ctr inactive
O=C(COC(=O)c1ccc[nH]c1=O)c1ccc(Cl)s1	none
CC1CCN(CCCNC(=O)c2coc3nc4ccccc4nc23)CC1	SENP8 block-2 64, SENP6 inh 86 | SENP8 confirm 76 | SENP6 confirm 70 | SENP7 confirm 86 | Casp3 select 88 | SENP luc ctr 74
Nc1nn(-c2ccccc2)c2ccc([N+](=O)[O-])cc12	SENP7 inh 74.8, SENP8 block-2 54.2, SENP6 inh 72.3 (no result: PPC-1+TRAIL kill) | SENP8 confirm 74.6 | SENP6 confirm 71.6 | SENP7 confirm 91.3 | Casp3 select 84.7 | SENP luc ctr 73.0
CCOc1ccc(/C=C2\SC(=S)N(CCC(=O)O)C2=O)cc1	SENP7 inh 60, SENP8 block-2 97, SENP6 inh 99 | SENP8 confirm 97 | SENP6 confirm 100 | SENP7 confirm 103 | Casp3 select inactive | SENP luc ctr 92
Cc1ccc(NC(=O)c2cc3cccc([N+](=O)[O-])c3[nH]2)cc1	SENP7 inh 89, SENP8 block-2 56, SENP6 inh 71 | SENP8 confirm 57 | SENP6 confirm 63 | SENP7 confirm 96 | Casp3 select 66 | SENP luc ctr 55
Fc1ccc(-c2nc3c4ccccc4ccn3c2Cc2ccsc2)cc1	none (no result: PPC-1+TRAIL kill, SENP7 inh, SENP8 block-2, SENP6 inh)
CC(C)(C)NC(=O)COc1ccc(-c2ccccc2)cc1	SENP6 inh 51 | SENP8 confirm inactive | SENP6 confirm inactive | SENP7 confirm 62 | Casp3 select inactive | SENP luc ctr inactive
C/C(=N/NC(=O)c1ccccc1O)c1ccc(N2C(=O)C3CCCCC3C2=O)cc1 (stereo not given)	SENP6 inh 62 | SENP8 confirm inactive | SENP6 confirm inactive | SENP7 confirm inactive | Casp3 select inactive | SENP luc ctr inactive
CCOc1cccc2c1OC(c1cc(OC)c(OC)c(OC)c1)N1N=C(c3ccc(C)o3)CC21 (stereo not given)	none
Cc1ccccc1/C(N)=N/OC(=O)/C=C/c1ccccc1	SENP7 inh 60.0, SENP6 inh 67.4, C8 TRAIL sens 93.7 | SENP8 confirm 50.6 | SENP6 confirm 52.5 | SENP7 confirm 82.9 | Casp3 select 71.3 | SENP luc ctr 64.2
C(/C=C/c1ccccn1)=C\c1ccccc1	SENP7 inh 88.1, SENP8 block-2 80.3, SENP6 inh 87.4, C8 TRAIL sens 51.1 (no result: PPC-1+TRAIL kill) | SENP8 confirm inactive | SENP6 confirm 65.6 | SENP7 confirm 90.5 | Casp3 select 66.4 | SENP luc ctr 52.5
Cc1cc(/C=C2\SC(=S)N(C)C2=O)c(C)n1-c1ccc(O)cc1	SENP8 block-2 57.8, SENP6 inh 79.3 | SENP8 confirm inactive | SENP6 confirm 84.5 | SENP7 confirm 91.5 | SENP luc ctr inactive
CC(C(=O)OCC(=O)Nc1ccccc1OC(F)F)N1C(=O)C2CC=CCC2C1=O (stereo not given)	none (no result: PPC-1+TRAIL kill, SENP7 inh, SENP8 block-2, SENP6 inh)
O=C(O)CCNC(=O)c1ccc(NC(=O)Cc2ccc(Cl)cc2)cc1	none
C[C@H](C(=O)O)c1cccc(C(=O)c2ccccc2)c1	none (no result: PPC-1+TRAIL kill)
O=C(Nc1ccc(-c2n[nH]c(=S)o2)cc1)c1ccccc1Br	SENP6 inh 80 (no result: PPC-1+TRAIL kill) | SENP8 confirm 57 | SENP6 confirm 54 | SENP7 confirm 80 | Casp3 select 74 | SENP luc ctr 62
COc1cccc(C(=O)Nc2ccc(F)c(F)c2F)c1	SENP7 inh 51 | SENP8 confirm inactive | SENP6 confirm inactive | SENP7 confirm 77 | Casp3 select 70 | SENP luc ctr 53
CCOc1ccc(/C=N/NC(=O)c2ccoc2C)cc1OC	SENP7 inh 75, SENP8 block-2 64, SENP6 inh 81 (no result: PPC-1+TRAIL kill) | SENP8 confirm 82 | SENP6 confirm 80 | SENP7 confirm 93 | Casp3 select 93 | SENP luc ctr 80
COc1ccc(/C(N)=N/OC(=O)C2CCCCC2)cc1	SENP7 inh 68.2 (no result: PPC-1+TRAIL kill) | SENP8 confirm inactive | SENP6 confirm inactive | SENP7 confirm 60.7 | Casp3 select inactive | SENP luc ctr inactive
CC(=O)/C(N=Nc1ccc(C(=O)O)cc1[N+](=O)[O-])=C(\C)O	SENP7 inh 59, SENP8 block-2 51 | SENP8 confirm 54 | SENP6 confirm 51 | SENP7 confirm 84 | Casp3 select 92 | SENP luc ctr 64
O=C(NC1CCCC1)C(c1ccccc1)n1c(-c2cccc3ccccc23)nc2ccccc21 (stereo not given)	none (no result: PPC-1+TRAIL kill, SENP7 inh, SENP8 block-2, SENP6 inh)
CCCCN(C)C(=S)Nc1ccc2nc3n(c(=O)c2c1)CCCCC3	none
O=C(Nc1ccc2c(c1)OCCO2)C1CCN(S(=O)(=O)Cc2ccccc2)CC1	none
COc1ccc(-c2cc(O)cc(O)c2)cc1	SENP7 inh 60, SENP6 inh 70 | SENP8 confirm inactive | SENP6 confirm inactive | SENP7 confirm 60 | Casp3 select inactive | SENP luc ctr inactive
COc1cccc2sc(N(CCCN(C)C)C(=O)COc3ccc(Cl)cc3)nc12	none
